ELG1 genotoxic: qHTS screen for small molecules that induce genotoxicity in human embryonic kidney (HEK293T) cells expressing luciferase-tagged ELG1; 330,000 tested, 1.3% active; HEK293T ELG1-luciferase reporter, luminescence, 16 h; Potency, µM (highest dose often 46 µM), for inactives: top-dose activity change, positive = activation, most hits filed as activators; AID 504466, 2011; note: % of control where 0% means no effect; nearly all actives have a fitted effect of over 60% in size
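Genotoxic stress is detected as increased luminescence from luciferase-tagged ELG1 in HEK293T cells, measured with ONE-Glo after a 16 hr treatment at 37 °C.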
Luc counter: Counterscreen for Luciferase (Kinase-Glo TM) Inhibition | Kinase-Glo luciferase, ATP luminescence, 8 min | Potency, µM (top dose mostly 38.3 µM), inactives show at the top dose activity change, negative = inhibition, most hits filed as inhibitors | 200,000 tested, 0.28% active; note: % is set by controls: 0 for no effect and ±100 for the full control effect; nearly all actives have a fitted effect of over 60% in size
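Inhibition of Kinase-Glo luciferase light generation was assessed at 10 uM ATP in pH 7.2 imidazole buffer, with luminescence measured after eight minutes at ambient temperature.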
SMN2 splice enh: qHTS Assay for Enhancers of SMN2 Splice Variant Expression | HEK293 SMN2-luciferase splicing reporter, luminescence, 30-36 h | Potency, µM (highest dose often 46.1 µM), for inactives: top-dose activity change, positive = activation, hits mostly activators | 210,000 tested, 2.8% active; note: % of control where 0% means no effect; nearly all actives have a fitted effect of over 55% in size
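HEK293 cells carry an SMN2 […]–luciferase reporter in which exon 7 inclusion puts luciferase in frame. Cells were plated 10-12 h before compound addition, then incubated 30-36 h at 37C. ONE-Glo luminescence was read; sodium butyrate at 4.5 mM final served as control.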
NPC1 prom act: qHTS Assay for NPC1 Promoter Activators | Huh7 NPC1 promoter luciferase reporter, 24 h | Potency, µM (titrated, usually from 9.22 µM), inactives show top-dose activation, most hits filed as activators | 320,000 tested, 2.4% active; note: % of control where 0% means no effect; nearly all actives have a fitted effect of over 60% in size
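Cells: Huh7 expressing luciferase under the NPC1 promoter, 1500/well. Seeded 2 h, compound added, incubated 24 h at 37 °C. Luciferase reagent, 10 min ambient, then luminescence.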
Rab9 promoter act: qHTS Assay for Rab9 Promoter Activators | Huh7 Rab9 promoter-luciferase reporter, luminescence, 24 h | Potency, µM (titrated, usually from 9.22 µM), without a hit: at the highest dose activation, negative = inhibition, actives largely listed as activators | 320,000 tested, 2.8% active; note: % of control where 0% means no effect; nearly all actives have a fitted effect of over 60% in size
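Measured in stably transfected Huh7 cells bearing a Rab9 promoter–luciferase construct: 24 h compound treatment at 37 °C, followed by luminescence detection.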
FLuc modulator: qHTS profiling assay for firefly luciferase inhibitor/activator using purifed enzyme and Km concentrations of substrates (counterscreen for miR-21 project). Potency, µM (highest dose often 57.5 µM), without a hit: at the highest dose activity change, negative = inhibition, most hits filed as inhibitors. 360,000 tested, 6.9% active. purified FLuc, Km substrates, luminescence inhibition. Luciferin 4-monooxygenase (Photinus pyralis), P08659. AID 588342, 2011;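 note: plate controls were vehicle for no effect and reference inhibitor for full effect; nearly all actives have a fitted effect of over 55% in size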
Target sequence (P08659 whole entry, looked up): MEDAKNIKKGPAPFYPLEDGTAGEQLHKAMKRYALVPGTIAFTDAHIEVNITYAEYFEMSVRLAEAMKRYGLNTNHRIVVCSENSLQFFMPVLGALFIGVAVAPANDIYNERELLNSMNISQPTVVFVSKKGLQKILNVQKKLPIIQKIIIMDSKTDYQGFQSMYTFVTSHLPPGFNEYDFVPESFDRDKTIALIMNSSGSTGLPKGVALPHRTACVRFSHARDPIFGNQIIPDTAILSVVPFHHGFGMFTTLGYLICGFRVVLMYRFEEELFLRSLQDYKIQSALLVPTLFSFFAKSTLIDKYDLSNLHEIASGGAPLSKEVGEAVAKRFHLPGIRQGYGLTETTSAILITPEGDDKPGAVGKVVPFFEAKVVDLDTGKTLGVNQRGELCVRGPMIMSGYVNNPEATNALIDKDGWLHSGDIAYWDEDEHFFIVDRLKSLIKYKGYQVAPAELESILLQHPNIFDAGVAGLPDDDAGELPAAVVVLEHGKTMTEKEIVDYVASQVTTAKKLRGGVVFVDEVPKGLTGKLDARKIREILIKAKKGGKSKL
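Purified P. pyralis luciferase (10nM final) with 10uM D-luciferin and 10uM ATP (Km levels) in 50mM Tris acetate pH 7.5, 10mM Mg acetate, 0.01% Tween-20, 0.05% BSA; qHTS 6-point titration, ~60 µM downward; luminescence read.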
An asterisk follows results filed as active; ? = inconclusive; / = no result given; [ ] = remark or other dose. This is a sample that favours compounds with a hit; in the whole collection about 7.3% have one here. Calls come from the whole dose curve; as a rule, active = well fitted curve in the direction sought with a large enough effect; inconclusive = small, poorly fitted or top-dose-only effect, or another doubt; inactive = no such curve, though single readings can be large; an effect the other way counts as inactive or inconclusive. Potency is the fitted concentration of half-maximal effect.

SMILES	ELG1 genotoxic	Luc counter	SMN2 splice enh	NPC1 prom act	Rab9 promoter act	FLuc modulator
S=C(NCc1ccccc1)N1CCc2ccccc2C1	-5.4%	/	/	1.1%	1.3%	-17.1%
COC(=O)CSc1nnc(NC(=O)c2ccc3c(c2)OCO3)s1	14.6µM*	/	/	26.5%	?	0.536µM*
Cc1ccc(OCCCn2c(=O)sc3ccccc32)cc1	2.3%	-3.0%	-1.3%	15.8%	14.7%	16.9µM*
Cc1ccc(-n2cc(-c3ccccc3)c3c(N4CCCCC4)ncnc32)cc1	/	/	/	/	/	-2.0%
Cc1csc(NC(=O)C(C)Oc2ccc(Cl)cc2C)n1 (stereo not given)	1.8%	/	/	2.7%	0.3%	?
CN(C(=O)CSc1ncnc2sc3c(c12)CCC3)C1CCS(=O)(=O)C1 (stereo not given)	4.7%	/	/	0.3%	-3.3%	3.1%
Cn1c(O)c(N=NC(=O)c2cc(-c3cccs3)nc3ccccc23)c2ccccc21	-8.8%	-3.3%	-26.5%	2.7%	-1.8%	2.69µM*
COc1cccc(NC(=O)c2cnsn2)c1	?	?	-11.7%	29.5%	14.9%	?
COc1ccccc1C(=O)Nc1ccccn1	12.6µM*	-9.9%	22.4µM*	2.51µM*	?	7.57µM*
COc1ccccc1CN1CC(C(=O)NCc2c(F)ccc(C)c2F)CCC1=O (stereo not given)	?	/	/	?	?	30.1µM*
CCOc1ccccc1NC(=O)c1cc(-c2cc(OC)c(OC)c(OC)c2)nc2ccccc12	-9.3%	/	/	-2.5%	9.3%	-0.2%
COc1ccccc1NC(=O)CCc1nc2ccccc2s1	0.1%	-0.9%	3.6%	-2.7%	10.0%	-1.5%
CCCCC(=O)NC(=S)Nc1cc(C(=O)O)ccc1OC	0.8%	-1.5%	2.9%	-2.1%	-8.1%	4.4%
Cc1cccc(C)c1OCc1cc(C(=O)N2CCCC2c2nonc2C)no1 (stereo not given)	-3.2%	/	/	3.5%	7.0%	-2.8%
Cc1ccc(Nc2nnc(SCC(=O)Nc3cccc(S(=O)(=O)N4CCCCC4)c3)s2)cc1	-2.3%	2.5%	24.4%	15.5%	17.3%	2.69µM*
COc1ccc(NC(=O)CSc2ccc(-c3cccs3)nn2)cc1	/	/	/	/	/	-9.1%
CCN(CC)c1ccc(/C=N/NC(=O)c2ccc([N+](=O)[O-])cc2)cc1	6.3%	/	/	-3.4%	3.1%	8.0%
CC1Cc2cc(/C(O)=C3\C(=O)C(=O)N(Cc4ccncc4)C3c3ccccc3F)ccc2O1 (stereo not given)	0.8%	/	/	-3.6%	-3.4%	-3.6%
Cc1cccc(C(=O)OCC(=O)N2CCCCCC2)c1O	?	/	/	3.16µM*	3.16µM*	/
COC(=O)C(C)N1C(=O)S/C(=C/c2cc(C)n(C(C)C)c2C)C1=O (stereo not given)	?	-2.7%	14.4%	0.5%	3.16µM*	13.5µM*
O=C(N/N=C/c1cccnc1)c1cc(-c2cccs2)nc2ccccc12	-6.4%	-1.4%	0.2%	-6.1%	-5.3%	23.9µM*
COc1ccc(NS(=O)(=O)c2cccc(NC(=O)NC3CCCCC3)c2)cc1	-4.8%	-4.2%	-16.6%	-2.3%	-2.3%	-18.0%
CCn1c(-c2ccccc2)csc1=Nc1ccc(S(=O)(=O)O)cc1	-0.4%	4.7%	-18.5%	?	?	3.79µM*
OC1(C#CCN2CCCC2)c2ccccc2-c2ccccc21	-5.1%	/	/	-0.6%	0.2%	-0.7%
Cc1ccc(CNC(=O)Nc2ccccc2)c(C)c1	18.3µM*	/	/	2.51µM*	3.16µM*	2.69µM*
SMILES	ELG1 genotoxic	Luc counter	SMN2 splice enh	NPC1 prom act	Rab9 promoter act	FLuc modulator
CC(=O)c1cccc(CN2CCCCC2C(=O)Nc2ccc(Oc3ccccc3)nc2)c1 (stereo not given)	0.3%	/	/	1.3%	15.9%	0.2%
CCc1ccc(-n2nc(CO)c(C(=O)NCCOC)n2)cc1	/	/	-1.6%	/	/	16.9µM*
Cc1cc(C)cc(-n2c(C)cc(C(=O)CSc3nnnn3C)c2C)c1	14.8%	-0.1%	-17.4%	9.1%	-2.8%	-3.9%
CCOC(=O)c1ccc(S(=O)(=O)N2CCC(C(=O)NCc3ccccc3OC)CC2)cc1	1.1%	/	/	-1.7%	2.2%	-1.4%
COc1ccc(OCc2cc(C(=O)NC3CCOCC3)no2)c2ccccc12	0.2%	/	/	-3.9%	3.7%	-4.7%
C/C(CC(=O)Nc1cc(C)ccn1)=N\NC(=O)COc1cccc(C)c1	10.1%	0.2%	2.1%	-5.8%	-5.0%	13.5µM*
CC(=O)c1ccc(NC(=O)Nc2cccc(Cl)c2)cc1	?	-1.8%	11.2µM*	1.41µM*	1.26µM*	16.9µM*
CC(=O)Nc1ccc(C(=O)COC(=O)C2CC2)c(F)c1	?	/	/	?	24.3%	5.36µM*
CC(C)(C)C(=O)CNS(=O)(=O)c1ccc(S(=O)(=O)NC2CC2)cc1	-6.0%	/	/	-4.2%	1.0%	6.2%
CC(C)(C)c1ccc(C(=O)c2c[nH]c(C(=O)NCc3cccnc3)c2)cc1	-5.1%	8.1%	-6.2%	17.0%	23.6%	7.57µM*
CCOc1ccc(N(CC(=O)N2CCCCCC2)S(=O)(=O)c2ccc(C)cc2)cc1	-7.5%	/	/	5.9%	-1.7%	0.8%
COc1cccc(CNC(=O)c2ccc3c(c2)nnn3C2CCCC2)c1	/	/	/	/	/	-10.5%
CC(C)n1cc(NC(=O)c2cc(-c3ccccc3)on2)cn1	18.4µM*	-5.8%	6.0%	-16.1%	-8.6%	15.1µM*
Cc1cc(C)cc(NC(=O)Cn2nnc(C(=O)NCc3ccc(F)cc3)c2N)c1	0.6%[9.26 µM]	/	/	-3.4%	-0.5%	1.3%
O=C(NCc1ccccn1)Nc1ccc(Cl)cc1Cl	?	/	/	3.16µM*	?	?
O=C(NC1CCCCCCC1)NC1CCCCC1	?	0.4%	?	3.55µM*	3.98µM*	16.9µM*
COc1ccc(OC)c(NC(=O)c2cc3ccccc3cc2OC)c1	2.2%	/	/	1.9%	6.7%	23.9µM*
Cn1c(SCC(=O)Nc2nnc(-c3ccccc3)o2)nnc1C1CC1	1.2%	/	/	1.2%	0.3%	13.5µM*
Cc1ccc(C(=O)Nc2nnc(-c3ccco3)o2)cc1	?	-5.3%	12.6µM*	3.55µM*	3.98µM*	13.5µM*
Clc1cccc(-n2ncc3c(N4CCC(Cc5ccccc5)CC4)ncnc32)c1	/	/	/	/	/	5.9%
